Source: PubChem BioAssay (NCI)
The panel holds about 83,000 compounds, 20% with a hit somewhere; the sample as a whole holds those more often.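 For each line, cells grew in 96-well plates with the test compound present at a single concentration for 48 hours.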 Activity calls are given as the source filed them. Rule for the calls: active = growth percent below 10; inactive = the rest.

Tested on: HL-60(TB) leukemia
Test: NCI-60 one-dose screen, 48 h (100 = growth as untreated, 0 = no growth, -100 = all killed)
Conditions: 10 µM unless noted

Row | Structure (SMILES) | growth
1 | COC(=O)c1c(C)nc(C)c2c1C(=O)C=C(NCc1ccccc1)C2=O | 81.8% (inactive)
2 | CCC(=O)NC1=C(Cl)C(=O)C(NC(=O)CC)=C(Cl)C1=O | -51.1% (active)
3 | O=C(Nc1ccc(Nc2ccncc2)cc1)c1ccc(C(=O)Nc2ccc(Nc3ccncc3)cc2)cc1 | 23% (inactive)
4 | COc1ccc(/C=N/NC(=O)c2cnn3c2NC(c2ccccc2)C3)cc1OC (stereo not given) | 36.4% (inactive)
5 | CC(=O)[C@@]1(O)[C@H](C)C[C@H]2[C@@H]3C=C(C)C4=Cc5c(cnn5-c5ccccc5)C[C@]4(C)[C@H]3[C@@H](O)C[C@@]21C | -16% (active)
6 | O=C1N/C(=N/N=C(c2ccccc2)c2ccccc2)S/C1=C\c1ccc(Br)cc1 | 89.1% (inactive)
7 | COc1ccc2c(c1)N(CCO)C1=C(C(=O)OC1)C2c1cccc(F)c1 (stereo not given) | -22.7% (active)
8 | O=C1c2ccccc2CCC1(Br)Br | -31.3% (active)
9 | Cc1cccc2c(Nc3ccc(NS(C)(=O)=O)cc3)c3ccc([N+](=O)[O-])cc3nc12 | -27.2% (active)
10 | Cc1ccc(Nc2nc(-c3ccc(F)cc3)c(C#N)c(=O)n2C)cc1 | 90.1% (inactive)
11 | OCCNc1nc(Nc2ccc(C3=NN(c4cc(Cl)cc(Cl)c4)C(c4ccc(C(F)(F)F)cc4)C3)cc2)nc(N2CCOCC2)n1 (stereo not given) | 101% (inactive)
12 | COc1ccc2[nH]c(O)c(/C=c3/cc4c(c(-c5cc(OC)c(OC)c(OC)c5)n3)=Nc3ccccc3-4)c2c1 | 58.8% (inactive)
13 | COc1ccc(C(O)c2cc3c(N)c(C(=O)Nc4cccc(Cl)c4)sc3nc2C)cc1 (stereo not given) | 0.332% (active)
14 | COc1ccc(/C=C/C(=O)c2ccc(Nc3nc(Nc4ccc(F)cc4)nc(Nc4ccc(Cl)cc4)n3)cc2)cc1 | -0.226% (active)
15 | Cc1ccc(S(=O)(=O)NC(=O)n2cc(-c3ccncc3)c(-c3ccc(Cl)c(O)c3)n2)cc1 | 85.1% (inactive)
16 | CCOc1cccc(/C=N/NC(=O)C(=O)Nc2cccc(C(F)(F)F)c2)c1O | 11.2% (inactive)
17 | O=c1[nH]ccc2c(S(=O)(=O)N3CCCNCC3)cccc12 | 87.1% (inactive)
18 | O=[N+]([O-])c1ccc2c(c1)Cc1ccccc1-2 | 87% (inactive)
19 | NS(=O)(=O)c1ccc(CCn2c(SCC(=O)N/N=C/c3cccnc3)nc3ccccc3c2=O)cc1 | 80.4% (inactive)
20 | O=C(O)C1(Cc2cccc(Nc3nccs3)n2)CCC(Oc2cccc(Cl)c2F)CC1 (stereo not given) | 50.7% (inactive)

Row | Structure (SMILES) | growth
21 | CN(C)CCCNc1nc2ccccc2c2c(=O)c3cc(F)ccc3sc12 | -43.5% (active)
22 | CN=S(=O)(NC(=O)c1ccc(Cl)cc1Cl)c1ccc(Br)s1 (stereo not given) | 108% (inactive)
23 | COC(=O)C1=C(C)C(=O)CC1 | 86.7% (inactive)
24 | O=C(N=c1oc2ccccc2cc1-c1cc2ccccc2[nH]1)c1ccc(Cl)cc1 | 26.2% (inactive)
25 | CC(C)(O)C(=O)O | 103% (inactive)
26 | O=C1N=c2cc3c(cc2=C/C1=C/c1sc(=S)n(CCc2ccc(O)cc2)c1O)OCCO3 | 48.1% (inactive)
27 | COc1cccc(-c2nnc(COc3ccc(-c4nc5ccccc5[nH]4)cc3OC)o2)c1 | 103% (inactive)
28 | CC(=Nc1ccccc1)C1=C(O)C(Cc2cccc(F)c2)NC1=O (stereo not given) | -15.2% (active)
29 | COc1ccc(S(=O)(=O)NCCNc2nccc(-c3c(-c4ccccc4)nc4sccn34)n2)cc1 | 25.4% (inactive)
30 | CN1CCc2nc3sc(C(N)=O)c(N)c3c(-c3cccs3)c2C1 | 7.35% (active)
31 | Cc1nn(-c2ccccc2)c(Cl)c1/C=C(/NC(=O)c1ccccc1)c1nc2ccccc2[nH]1 | 85.5% (inactive)
32 | O=C(c1ccc(Br)cc1)C(Br)C(c1ccc(Cl)cc1)C(c1ccccc1)[N+](=O)[O-] (stereo not given) | 99.3% (inactive)
33 | NNC(=O)CSc1nc2scc(-c3ccccc3)c2c(=O)n1-c1ccccc1 | 84% (inactive)
34 | O=C(Nc1cccc(C2=NCCN2)c1)c1cccc(C(=O)Nc2cccc(C3=NCCN3)c2)c1 | 98.7% (inactive)
35 | CCCCOP(=O)(OCCCC)C(C(=O)OCC)C(CC(=O)OCC)C(=O)OCC (stereo not given) | 102% (inactive)
36 | CCN(CC)c1ccc(/C=N/NC(=O)CSc2nc3ccccc3c(=O)n2CCc2ccc(S(N)(=O)=O)cc2)c(O)c1 | -18.7% (active)
37 | COc1cc2c3c(n(CCCCNCCCn4c5c(c6cc(OC)c(OC)cc6c4=O)C(=O)c4cc6c(cc4-5)OCO6)c(=O)c2cc1OC)-c1cc2c(cc1C3=O)OCO2 | 93.7% (inactive)
38 | c1coc(CNc2ccnc(Nc3ccc(OCCN4CCCCC4)cc3)n2)c1 | 74.6% (inactive)
39 | CCC(CCNc1cc(OC)cc2cccnc12)CN1C(=O)c2ccccc2C1=O (stereo not given) | 107% (inactive)
40 | COc1cc(NC(=O)c2cc(O)c(C/C=C(\C)CCC=C(C)C)c(O)c2)cc2c1O[C@]1(C)CC[C@@H](O)C(C)(C)[C@H]1C2 | -7.34% (active)
